Reference: PMC7862700, “An all-to-all approach to the identification of sequence-specific readers for epigenetic DNA modifications on cytosine”

Tests used:
Assay in all cases: DAPPL (digital affinity profiling via proximity ligation, sequencing); 10 mM Tris-HCl pH 7.5, 50 mM NaCl, 1 mM DTT, 4% glycerol, room temperature, 30 min; GST-TFs on glutathione beads, 16-mer random dsDNA library, 0.1% formaldehyde crosslink after washing; high values mean tight binding
FEV = target: T1, FEV (Homo sapiens, UniProt Q99581 1-238); settings: protein: recombinant; tags: N-terminal GST; dsDNA, one strand shown
T1 sequence: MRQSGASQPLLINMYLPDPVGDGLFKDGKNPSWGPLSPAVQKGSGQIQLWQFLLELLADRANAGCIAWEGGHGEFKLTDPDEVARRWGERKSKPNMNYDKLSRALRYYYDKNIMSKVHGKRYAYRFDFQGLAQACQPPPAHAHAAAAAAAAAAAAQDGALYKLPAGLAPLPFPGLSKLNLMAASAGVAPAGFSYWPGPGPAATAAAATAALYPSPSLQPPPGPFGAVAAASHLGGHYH
How it was run: (§1)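 Pools of DNA-barcoded human transcription factors, expressed in yeast as GST fusions on glutathione beads and combined with a tag-only sample, were incubated with 200 nmole of a 16-mer random double-stranded DNA library. Incubation took 30 min at room temperature in Tris/NaCl/DTT/glycerol buffer and was followed by washing, 0.1% formaldehyde crosslinking, proximity ligation (BsaI/T4 ligase, 1 h, 37 °C), PCR amplification and sequencing on an Illumina NextSeq500. Binding signal is the ratio of a hexamer's read frequency for a factor to its frequency for the tag-only sample.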

ETV5 = ETV5 (Homo sapiens, UniProt P41161 1-510); settings: protein: recombinant; tags: N-terminal GST; dsDNA, one strand shown
How it was run: as §1

HSF1 = HSF1 (Homo sapiens, UniProt Q00613 1-529); settings: protein: recombinant; tags: N-terminal GST; chain copies: 3; dsDNA, one strand shown
How it was run: as §1

SPIC = target: T2, SPIC (Homo sapiens, UniProt Q8N5J4 1-248); settings: protein: recombinant; tags: N-terminal GST; dsDNA, one strand shown
T2 sequence: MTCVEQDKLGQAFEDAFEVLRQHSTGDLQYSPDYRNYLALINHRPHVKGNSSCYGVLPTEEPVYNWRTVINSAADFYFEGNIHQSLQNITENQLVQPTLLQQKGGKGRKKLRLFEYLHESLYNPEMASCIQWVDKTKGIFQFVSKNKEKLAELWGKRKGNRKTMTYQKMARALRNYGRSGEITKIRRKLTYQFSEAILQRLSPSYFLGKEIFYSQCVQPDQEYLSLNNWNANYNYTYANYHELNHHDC
How it was run: as §1

ELF4 = ELF4 (Homo sapiens, UniProt Q99607 1-663); settings: protein: recombinant; tags: N-terminal GST; dsDNA, one strand shown
How it was run: as §1

ELK4 = target: T3, ELK4 (Homo sapiens, UniProt P28324-2 1-405); settings: protein: recombinant; tags: N-terminal GST; dsDNA, one strand shown
T3 sequence: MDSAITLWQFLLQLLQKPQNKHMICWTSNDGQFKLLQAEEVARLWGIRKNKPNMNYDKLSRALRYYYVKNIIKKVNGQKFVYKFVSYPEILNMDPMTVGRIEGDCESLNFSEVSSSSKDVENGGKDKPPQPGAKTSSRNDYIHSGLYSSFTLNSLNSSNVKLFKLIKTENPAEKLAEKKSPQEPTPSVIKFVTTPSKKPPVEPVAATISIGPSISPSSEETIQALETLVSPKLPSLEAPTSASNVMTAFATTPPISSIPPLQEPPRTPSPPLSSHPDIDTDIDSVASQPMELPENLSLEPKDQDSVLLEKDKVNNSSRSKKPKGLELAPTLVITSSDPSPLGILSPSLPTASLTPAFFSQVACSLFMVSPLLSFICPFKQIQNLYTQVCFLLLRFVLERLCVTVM
How it was run: as §1

ETV2 = target: T4, ETV2 (Homo sapiens, UniProt O00321 1-342); settings: protein: recombinant; tags: N-terminal GST; dsDNA, one strand shown
T4 sequence: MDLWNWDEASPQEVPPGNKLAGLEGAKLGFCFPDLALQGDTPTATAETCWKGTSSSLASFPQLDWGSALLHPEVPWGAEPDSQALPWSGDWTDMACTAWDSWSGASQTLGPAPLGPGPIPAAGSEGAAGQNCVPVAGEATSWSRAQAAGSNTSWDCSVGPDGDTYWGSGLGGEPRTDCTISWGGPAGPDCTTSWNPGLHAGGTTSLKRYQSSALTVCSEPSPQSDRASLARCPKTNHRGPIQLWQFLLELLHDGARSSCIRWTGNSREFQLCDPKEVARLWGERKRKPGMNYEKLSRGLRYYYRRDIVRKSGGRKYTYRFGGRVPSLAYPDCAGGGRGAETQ
How it was run: as §1

ELF3 = target: T5, ELF3 (Homo sapiens, UniProt P78545 1-371); settings: protein: recombinant; tags: N-terminal GST; dsDNA, one strand shown
T5 sequence: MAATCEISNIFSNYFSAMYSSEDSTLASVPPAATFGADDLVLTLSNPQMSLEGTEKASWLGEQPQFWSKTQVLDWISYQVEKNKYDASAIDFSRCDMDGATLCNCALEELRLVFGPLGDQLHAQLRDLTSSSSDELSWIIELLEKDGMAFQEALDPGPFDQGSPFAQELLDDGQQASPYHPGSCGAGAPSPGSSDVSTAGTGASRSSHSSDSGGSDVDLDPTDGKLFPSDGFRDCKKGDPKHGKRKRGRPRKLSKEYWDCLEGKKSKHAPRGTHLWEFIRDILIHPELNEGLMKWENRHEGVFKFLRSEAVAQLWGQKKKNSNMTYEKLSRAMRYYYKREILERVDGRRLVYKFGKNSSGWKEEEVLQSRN
How it was run: as §1

CRX = CRX (Homo sapiens, UniProt O43186 1-299); settings: protein: recombinant; tags: N-terminal GST; dsDNA, one strand shown
How it was run: as §1

ETV1 = ETV1 (Homo sapiens, UniProt P50549 1-477); settings: protein: recombinant; tags: N-terminal GST; dsDNA, one strand shown
How it was run: as §1

ERF = target: T6, ERF (Homo sapiens, UniProt P50548 1-548); settings: protein: recombinant; tags: N-terminal GST; dsDNA, one strand shown
T6 sequence: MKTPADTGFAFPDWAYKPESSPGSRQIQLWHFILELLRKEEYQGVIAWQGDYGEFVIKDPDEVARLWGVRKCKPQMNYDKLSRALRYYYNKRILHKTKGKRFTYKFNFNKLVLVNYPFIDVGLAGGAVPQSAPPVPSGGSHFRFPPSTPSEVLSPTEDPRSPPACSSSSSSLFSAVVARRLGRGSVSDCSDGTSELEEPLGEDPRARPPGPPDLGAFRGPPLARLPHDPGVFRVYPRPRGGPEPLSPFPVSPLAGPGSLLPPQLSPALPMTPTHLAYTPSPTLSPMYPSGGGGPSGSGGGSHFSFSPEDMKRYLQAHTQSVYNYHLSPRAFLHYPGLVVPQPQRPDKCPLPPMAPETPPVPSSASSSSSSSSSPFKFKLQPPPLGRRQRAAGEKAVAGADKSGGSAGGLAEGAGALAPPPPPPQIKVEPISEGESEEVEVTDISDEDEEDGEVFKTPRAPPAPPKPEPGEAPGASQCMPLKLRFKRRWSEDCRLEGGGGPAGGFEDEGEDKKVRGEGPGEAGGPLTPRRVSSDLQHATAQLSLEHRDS
How it was run: as §1

ETV3L = target: T7, ETV3L (Homo sapiens, UniProt Q6ZN32 1-361); settings: protein: recombinant; tags: N-terminal GST; dsDNA, one strand shown
T7 sequence: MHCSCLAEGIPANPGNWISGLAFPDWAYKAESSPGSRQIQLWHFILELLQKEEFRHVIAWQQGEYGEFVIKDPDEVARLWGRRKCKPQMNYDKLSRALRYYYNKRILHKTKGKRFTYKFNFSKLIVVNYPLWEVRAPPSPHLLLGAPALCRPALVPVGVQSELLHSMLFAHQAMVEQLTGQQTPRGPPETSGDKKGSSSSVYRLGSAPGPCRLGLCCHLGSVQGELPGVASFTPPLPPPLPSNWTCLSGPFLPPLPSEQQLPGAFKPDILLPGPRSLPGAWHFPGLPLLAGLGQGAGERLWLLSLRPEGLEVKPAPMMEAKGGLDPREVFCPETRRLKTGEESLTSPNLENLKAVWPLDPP
How it was run: as §1

ETS2 = target: T8, ETS2 (Homo sapiens, UniProt P15036 1-469); settings: protein: recombinant; tags: N-terminal GST; dsDNA, one strand shown
T8 sequence: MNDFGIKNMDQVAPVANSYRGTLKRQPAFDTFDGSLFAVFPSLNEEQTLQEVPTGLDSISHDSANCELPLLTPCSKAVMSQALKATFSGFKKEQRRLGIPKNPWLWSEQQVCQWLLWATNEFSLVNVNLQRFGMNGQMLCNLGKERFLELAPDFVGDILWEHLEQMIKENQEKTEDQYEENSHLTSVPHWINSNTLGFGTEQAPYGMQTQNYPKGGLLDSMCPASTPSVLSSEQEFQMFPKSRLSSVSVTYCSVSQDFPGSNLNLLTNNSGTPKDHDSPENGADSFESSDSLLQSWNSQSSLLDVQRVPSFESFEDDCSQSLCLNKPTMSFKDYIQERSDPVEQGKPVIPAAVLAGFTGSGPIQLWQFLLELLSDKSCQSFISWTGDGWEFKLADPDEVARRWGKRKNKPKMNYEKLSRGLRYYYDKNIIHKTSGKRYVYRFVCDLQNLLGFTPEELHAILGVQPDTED
How it was run: as §1

ETV7 = target: T9, ETV7 (Homo sapiens, UniProt Q9Y603 1-341); settings: protein: recombinant; tags: N-terminal GST; dsDNA, one strand shown
T9 sequence: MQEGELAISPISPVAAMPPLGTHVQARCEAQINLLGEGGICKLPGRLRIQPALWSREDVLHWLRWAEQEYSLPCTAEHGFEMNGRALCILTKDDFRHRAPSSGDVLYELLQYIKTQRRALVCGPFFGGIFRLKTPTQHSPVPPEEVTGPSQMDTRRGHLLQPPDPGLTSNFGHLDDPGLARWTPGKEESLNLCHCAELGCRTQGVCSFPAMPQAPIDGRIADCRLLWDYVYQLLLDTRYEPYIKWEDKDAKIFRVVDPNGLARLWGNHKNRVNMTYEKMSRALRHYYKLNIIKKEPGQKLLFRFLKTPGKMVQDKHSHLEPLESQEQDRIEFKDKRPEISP
How it was run: as §1

ELF5 = target: T10, ELF5 (Homo sapiens, UniProt Q9UKW6-2 1-255); settings: protein: recombinant; tags: N-terminal GST; dsDNA, one strand shown
T10 sequence: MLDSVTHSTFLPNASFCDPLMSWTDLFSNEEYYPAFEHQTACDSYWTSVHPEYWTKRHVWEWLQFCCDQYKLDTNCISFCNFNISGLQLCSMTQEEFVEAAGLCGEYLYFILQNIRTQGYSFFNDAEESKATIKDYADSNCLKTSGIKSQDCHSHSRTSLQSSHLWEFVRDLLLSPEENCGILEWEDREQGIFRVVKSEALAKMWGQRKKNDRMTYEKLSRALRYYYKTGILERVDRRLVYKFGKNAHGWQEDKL
How it was run: as §1

ETV3 = target: T11, ETV3 (Homo sapiens, UniProt P41162-2 1-143); settings: protein: recombinant; tags: N-terminal GST; dsDNA, one strand shown
T11 sequence: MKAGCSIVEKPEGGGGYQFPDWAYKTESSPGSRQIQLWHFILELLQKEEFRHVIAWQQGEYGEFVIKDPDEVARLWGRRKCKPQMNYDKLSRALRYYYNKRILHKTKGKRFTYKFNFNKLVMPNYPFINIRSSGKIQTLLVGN
How it was run: as §1

ETV6 = ETV6 (Homo sapiens, UniProt P41212 1-452); settings: protein: recombinant; tags: N-terminal GST; dsDNA, one strand shown
How it was run: as §1

ETV5, sequence (P41161 whole entry): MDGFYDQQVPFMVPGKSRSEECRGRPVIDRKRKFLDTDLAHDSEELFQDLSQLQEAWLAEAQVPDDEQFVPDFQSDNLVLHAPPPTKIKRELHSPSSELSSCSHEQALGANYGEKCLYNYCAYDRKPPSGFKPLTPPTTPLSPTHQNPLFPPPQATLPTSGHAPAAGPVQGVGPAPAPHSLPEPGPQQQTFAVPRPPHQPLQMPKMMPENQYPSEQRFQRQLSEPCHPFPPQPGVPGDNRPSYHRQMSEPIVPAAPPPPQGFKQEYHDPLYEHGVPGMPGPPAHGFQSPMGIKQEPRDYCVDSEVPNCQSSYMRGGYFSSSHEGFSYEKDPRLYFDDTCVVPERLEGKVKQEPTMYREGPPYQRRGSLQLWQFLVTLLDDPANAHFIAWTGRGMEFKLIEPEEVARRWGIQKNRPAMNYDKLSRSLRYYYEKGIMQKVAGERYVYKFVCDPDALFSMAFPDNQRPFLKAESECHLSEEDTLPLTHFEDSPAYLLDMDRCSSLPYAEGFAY
ETV6, sequence (P41212 whole entry): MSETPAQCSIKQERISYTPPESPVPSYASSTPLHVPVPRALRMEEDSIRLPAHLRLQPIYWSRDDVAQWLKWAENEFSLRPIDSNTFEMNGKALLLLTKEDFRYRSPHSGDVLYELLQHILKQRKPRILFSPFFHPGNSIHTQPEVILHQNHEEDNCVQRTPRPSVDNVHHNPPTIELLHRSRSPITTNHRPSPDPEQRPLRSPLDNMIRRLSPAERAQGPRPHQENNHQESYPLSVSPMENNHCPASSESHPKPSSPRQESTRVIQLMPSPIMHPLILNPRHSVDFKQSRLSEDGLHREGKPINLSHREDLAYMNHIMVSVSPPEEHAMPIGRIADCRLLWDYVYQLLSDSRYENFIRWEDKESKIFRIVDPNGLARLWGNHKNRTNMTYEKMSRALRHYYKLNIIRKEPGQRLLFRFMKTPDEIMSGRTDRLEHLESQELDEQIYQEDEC
HSF1, sequence (Q00613 whole entry): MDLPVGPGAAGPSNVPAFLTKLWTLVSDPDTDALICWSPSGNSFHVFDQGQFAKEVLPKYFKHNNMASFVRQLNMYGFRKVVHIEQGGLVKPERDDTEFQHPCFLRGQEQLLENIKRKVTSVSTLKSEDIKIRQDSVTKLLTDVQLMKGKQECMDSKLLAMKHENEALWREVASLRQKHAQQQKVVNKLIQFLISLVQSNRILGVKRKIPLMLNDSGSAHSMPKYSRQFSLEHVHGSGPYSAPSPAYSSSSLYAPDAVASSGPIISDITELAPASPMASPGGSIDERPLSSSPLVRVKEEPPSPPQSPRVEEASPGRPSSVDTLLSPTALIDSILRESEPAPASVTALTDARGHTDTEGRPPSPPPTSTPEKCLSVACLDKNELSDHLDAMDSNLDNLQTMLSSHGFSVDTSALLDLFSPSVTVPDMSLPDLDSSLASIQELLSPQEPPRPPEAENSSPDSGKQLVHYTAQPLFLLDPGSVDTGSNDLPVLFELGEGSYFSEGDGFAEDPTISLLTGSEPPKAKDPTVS
CRX, sequence (O43186 whole entry): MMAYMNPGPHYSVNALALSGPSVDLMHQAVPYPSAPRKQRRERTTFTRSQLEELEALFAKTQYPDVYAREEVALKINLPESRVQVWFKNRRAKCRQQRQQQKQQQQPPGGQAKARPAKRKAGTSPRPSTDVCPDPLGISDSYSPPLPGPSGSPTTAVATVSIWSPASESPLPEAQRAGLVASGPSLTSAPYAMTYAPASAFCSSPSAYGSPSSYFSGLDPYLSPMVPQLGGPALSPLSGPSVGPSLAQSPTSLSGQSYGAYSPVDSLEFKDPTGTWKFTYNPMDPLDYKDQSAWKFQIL
ELF4, sequence (Q99607 whole entry): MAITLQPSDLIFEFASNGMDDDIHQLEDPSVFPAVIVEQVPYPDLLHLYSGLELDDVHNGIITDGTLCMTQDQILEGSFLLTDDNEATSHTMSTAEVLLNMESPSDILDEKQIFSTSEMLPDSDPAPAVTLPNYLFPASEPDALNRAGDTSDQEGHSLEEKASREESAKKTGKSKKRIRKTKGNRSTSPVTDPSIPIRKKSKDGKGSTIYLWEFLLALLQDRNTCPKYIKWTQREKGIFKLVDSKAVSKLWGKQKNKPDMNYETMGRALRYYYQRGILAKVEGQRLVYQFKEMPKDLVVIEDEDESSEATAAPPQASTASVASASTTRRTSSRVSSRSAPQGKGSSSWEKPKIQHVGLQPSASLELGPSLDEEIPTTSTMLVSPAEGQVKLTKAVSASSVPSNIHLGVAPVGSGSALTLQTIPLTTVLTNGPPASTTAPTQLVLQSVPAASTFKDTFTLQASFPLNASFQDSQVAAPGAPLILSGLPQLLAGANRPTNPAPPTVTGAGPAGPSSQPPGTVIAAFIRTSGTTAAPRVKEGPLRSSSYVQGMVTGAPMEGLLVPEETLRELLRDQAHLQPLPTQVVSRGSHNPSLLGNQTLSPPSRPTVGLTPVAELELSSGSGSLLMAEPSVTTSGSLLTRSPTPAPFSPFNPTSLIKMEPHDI
ETV1, sequence (P50549 whole entry): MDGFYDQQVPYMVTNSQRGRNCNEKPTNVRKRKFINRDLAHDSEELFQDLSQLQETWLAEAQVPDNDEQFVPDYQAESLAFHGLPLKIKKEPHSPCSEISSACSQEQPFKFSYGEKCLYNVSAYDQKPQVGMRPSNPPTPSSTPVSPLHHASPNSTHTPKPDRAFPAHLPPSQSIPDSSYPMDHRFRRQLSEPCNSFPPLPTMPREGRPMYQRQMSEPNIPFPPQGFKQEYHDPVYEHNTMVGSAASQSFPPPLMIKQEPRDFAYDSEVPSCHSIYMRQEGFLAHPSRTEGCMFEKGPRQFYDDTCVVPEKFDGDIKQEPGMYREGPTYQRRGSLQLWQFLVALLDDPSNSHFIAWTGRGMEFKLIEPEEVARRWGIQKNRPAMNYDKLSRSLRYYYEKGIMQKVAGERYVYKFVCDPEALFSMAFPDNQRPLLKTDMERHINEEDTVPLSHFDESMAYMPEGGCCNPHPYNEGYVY

| Sequence | binding signal (FEV) | binding signal (ETV5) | binding signal (HSF1) | binding signal (SPIC) | binding signal (ELF4) | binding signal (ELK4) | binding signal (ETV2) | binding signal (ELF3) | binding signal (CRX) | binding signal (ETV1) | binding signal (ERF) | binding signal (ETV3L) | binding signal (ETS2) | binding signal (ETV7) | binding signal (ELF5) | binding signal (ETV3) | binding signal (ETV6) |
| --- | --- | --- | --- | --- | --- | --- | --- | --- | --- | --- | --- | --- | --- | --- | --- | --- | --- |
| CCATTA | 1.07 fold enrichment (6-mer frequency, TF over GST control) | 1.06 fold enrichment (6-mer frequency, TF over GST control) | 1.11 fold enrichment (6-mer frequency, TF over GST control) | 1.16 fold enrichment (6-mer frequency, TF over GST control) | 1.12 fold enrichment (6-mer frequency, TF over GST control) | 1.24 fold enrichment (6-mer frequency, TF over GST control) | 1.15 fold enrichment (6-mer frequency, TF over GST control) | 1.21 fold enrichment (6-mer frequency, TF over GST control) | 1.32 fold enrichment (6-mer frequency, TF over GST control) | 1.16 fold enrichment (6-mer frequency, TF over GST control) | 1.07 fold enrichment (6-mer frequency, TF over GST control) | 1.16 fold enrichment (6-mer frequency, TF over GST control) | 1.12 fold enrichment (6-mer frequency, TF over GST control) | 1.13 fold enrichment (6-mer frequency, TF over GST control) | 1.08 fold enrichment (6-mer frequency, TF over GST control) | 1.11 fold enrichment (6-mer frequency, TF over GST control) | 1.13 fold enrichment (6-mer frequency, TF over GST control) |
| TAGCTG | 1.16 fold enrichment (6-mer frequency, TF over GST control) | 1.06 fold enrichment (6-mer frequency, TF over GST control) | 1.23 fold enrichment (6-mer frequency, TF over GST control) | 1.09 fold enrichment (6-mer frequency, TF over GST control) | 1.2 fold enrichment (6-mer frequency, TF over GST control) | 1.23 fold enrichment (6-mer frequency, TF over GST control) | 1.15 fold enrichment (6-mer frequency, TF over GST control) | 1.17 fold enrichment (6-mer frequency, TF over GST control) | 1.38 fold enrichment (6-mer frequency, TF over GST control) | 1.12 fold enrichment (6-mer frequency, TF over GST control) | 1.16 fold enrichment (6-mer frequency, TF over GST control) | 1.14 fold enrichment (6-mer frequency, TF over GST control) | 1.04 fold enrichment (6-mer frequency, TF over GST control) | 1.15 fold enrichment (6-mer frequency, TF over GST control) | 1.13 fold enrichment (6-mer frequency, TF over GST control) | 1.23 fold enrichment (6-mer frequency, TF over GST control) | 1.2 fold enrichment (6-mer frequency, TF over GST control) |
